Experimental data as given in PubChem BioAssay AID652053 (Broad Institute, 2013).
Screen size: about 1,300 compounds; about 930 (72%) were called active.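 How the source made its calls: active means fitted curve reaches 40% activation signal increase at or below the top valid tested concentration in every replicate test; inconclusive means replicate tests disagree in their calls; inactive means all replicate tests inactive, including effects opposite the expected signal rise.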 The set was probably picked from earlier hits. The list is a sample of the results. Results with a measured potency or affinity are listed apart.

test: suppression of miR-122 activity, Renilla luciferase sensor – cell-based, Huh7 psiCHECK-miR122, cherry-pick, dose response (AID 652053); details: Huh7 psiCHECK-miR122 Renilla luciferase reporter, 48 h; series mostly up to 35 µM

| SMILES | outcome |
| --- | --- |
| C[C@H](CO)N1C[C@H](C)[C@H](CN(C)Cc2ccc3c(c2)OCO3)Oc2ccc(N(C)C)cc2CC1=O | inactive |
| C[C@H](CO)N1C[C@H](C)[C@H](CN(C)Cc2ccc(C(F)(F)F)cc2)Oc2ccc(N(C)C)cc2CC1=O | inactive |
| COC(=O)C(CC(C)C)Oc1ccc2c(C)cc(=O)oc2c1 (stereo not drawn) | inactive |
| CC(Oc1ccc(Cl)cc1)c1ccnn1S(=O)(=O)c1ccc(Cl)cc1 (stereo not drawn) | inactive |
| COC(=O)c1ccccc1NC(=O)Cn1c(-c2nonc2N)nc2ccccc21 | inactive |
| C[C@H]1CN([C@@H](C)CO)C(=O)Cc2cc(NC(=O)Nc3cccc4ccccc34)ccc2O[C@@H]1CN(C)C(=O)Nc1cccc2ccccc12 | inactive |
| C[C@H](CO)N1C[C@H](C)[C@@H](CN(C)C(=O)Nc2cccc3ccccc23)Oc2ccc(NC(=O)Nc3cccc4ccccc34)cc2CC1=O | inactive |
| C[C@H]1CN([C@@H](C)CO)C(=O)Cc2cc(NC(=O)Nc3cccc4ccccc34)ccc2O[C@H]1CN(C)C(=O)Nc1cccc2ccccc12 | inactive |
| C[C@@H]1CN([C@@H](C)CO)C(=O)Cc2cc(NC(=O)Nc3cccc4ccccc34)ccc2O[C@H]1CN(C)C(=O)Nc1cccc2ccccc12 | inactive |
| COc1ccc(NC(=O)Nc2cccc3c2O[C@H](CN(C)Cc2ccc4c(c2)OCO4)[C@@H](C)CN([C@@H](C)CO)C3=O)cc1 | inactive |
| FC(F)(F)c1nnc2c(Sc3ccccc3)nc3ccc(Cl)cc3n12 | inactive |
| CCC1=NN(C(=O)c2ccccc2O)C(O)(c2ccccc2)C1 (stereo not drawn) | inactive |
| CCC(=O)N1[C@H](CN(CC)C(=O)c2cccc(F)c2)[C@H](c2ccccc2)[C@@H]1CO | inactive |
| COc1ccc(CNC(=O)C(c2ccc(C)o2)N(Cc2cccs2)C(=O)Cc2cccs2)cc1 (stereo not drawn) | inactive |
| CC(C)Cc1nc2sc3c(=O)[nH]cnc3c2c2c1CCC2 | inactive |
| Cc1ccc(S(=O)(=O)Nc2ccc(C(=O)NCc3ccccn3)cc2)cc1 | inactive |
| O=c1[nH]c(=O)c2[nH]c(=O)n(-c3ccccc3)c2[nH]1 | inactive |
| CCS(=O)(=O)N1Cc2ccccc2CC1C(=O)NCC12CC3CC(CC(C3)C1)C2 (stereo not drawn) | inactive |
| O=C(c1ccc(F)cc1)N1[C@H](CO)[C@@H]2c3ccccc3NC[C@@H]21 | inactive |
| CCn1nc(C(=O)Nc2ccc(S(=O)(=O)Nc3nccs3)cc2)c2ccccc2c1=O | inactive |

| SMILES | outcome |
| --- | --- |
| CCCNC(=O)N1[C@H](CO)[C@@H]2c3ccccc3N(C(=O)c3ccc(F)cc3)C[C@@H]21 | inactive |
| CC(C)NC(=O)N1[C@H](CO)[C@@H]2c3ccccc3N(C(=O)c3ccc(F)cc3)C[C@@H]21 | inactive |
| CCN(C[C@@H]1[C@@H](c2ccccc2)[C@@H](CO)N1C(=O)COC)S(C)(=O)=O | inactive |
| O=C(Nc1ccccc1)c1cc([N+](=O)[O-])ccc1NC1CCCCC1 | inactive |
| O=C(Nc1ccccc1Br)C1CCN(S(=O)(=O)c2cccs2)CC1 | inactive |
| Cc1cc(C)cc(NC(=O)C2CCN(c3nccs3)CC2)c1 | inactive |
| CN1C(=O)c2cc(NC(=O)NC3CCCC3)ccc2OC[C@H]2O[C@@H](CC(=O)O)CC[C@H]21 | inactive |
| CN1C(=O)c2cc(NC(=O)Cc3cccs3)ccc2OC[C@@H]2O[C@@H](CC(=O)NCC3CCCCC3)CC[C@@H]21 | inactive |
| Cc1ccc(-c2nc(CSCC(=O)NCCN3CCN(Cc4ccccc4)CC3)c(C)o2)cc1 | inactive |
| Cc1ccc(CC(=O)N(Cc2ccccc2)c2ccccn2)cc1 | inactive |
| CCCc1cc(=O)oc2cc(OCc3nn[nH]n3)ccc12 | inactive |
| COc1ccccc1CNC(=O)C[C@@H]1CC[C@@H]2[C@H](COc3ccc(NC(C)=O)cc3C(=O)N2C)O1 | inactive |
| COc1ccccc1CNC(=O)C[C@@H]1CC[C@H]2[C@@H](COc3ccc(NS(=O)(=O)c4ccc(C)cc4)cc3C(=O)N2C)O1 | inactive |
| COc1ccccc1CNC(=O)C[C@@H]1CC[C@@H]2[C@H](COc3ccc(NS(=O)(=O)c4ccc(C)cc4)cc3C(=O)N2C)O1 | inactive |
| COc1ccccc1CNC(=O)C[C@H]1CC[C@@H]2[C@H](COc3ccc(NS(=O)(=O)c4ccc(C)cc4)cc3C(=O)N2C)O1 | inactive |
| COc1ccccc1CNC(=O)C[C@H]1CC[C@@H]2[C@@H](COc3ccc(NC(C)=O)cc3C(=O)N2C)O1 | inactive |
| CCOCc1nnc(NS(C)(=O)=O)s1 | inactive |
| CS(=O)(=O)N1N=C(c2ccc(Cl)cc2)CC1c1cccs1 (stereo not drawn) | inactive |
| c1ccc2c(c1)ccc1nnnn12 | inactive |
| Cc1cccc(-c2nnc(-c3cccc4ccccc34)o2)c1 | inactive |

| SMILES | outcome |
| --- | --- |
| OC(COC(c1ccc(Cl)cc1)c1ccc(Cl)cc1)CN1CCCC1 (stereo not drawn) | inactive |
| COc1ccccc1CNC(=O)C[C@H]1CC[C@@H]2[C@@H](COc3ccc(NC(=O)Nc4ccc(F)c(F)c4)cc3C(=O)N2C)O1 | inactive |
| CC1CCCC(NC(=O)COC(=O)c2ccccc2NC(=O)c2ccco2)C1C (stereo not drawn) | inactive |
| Nc1nonc1C(=O)N1CCCC1 | inactive |
| CCOc1ccccc1N1CCN(C(=O)c2ccc3[nH]c(C)c(C)c3c2)CC1 | inactive |
| COc1ccccc1N1CCN(C(=O)c2ccc(Cn3c(=O)[nH]c4ccsc4c3=O)cc2)CC1 | inactive |
| COc1ccccc1N1CCN(C2CC(=O)N(c3cccc(Cl)c3)C2=O)CC1 (stereo not drawn) | inactive |
| COC(=O)c1ccc(/C=N/OCC(=O)NC2CCCCCCC2)cc1 | inactive |
| O=C(CN(C1CCCCC1)S(=O)(=O)c1ccc(Cl)cc1)NCc1cccnc1 | inactive |
| Cc1ccc(C)c(NC(=O)CSc2nnc(CCNC(=O)OC(C)(C)C)o2)c1 | inactive |
| Cc1ccc2cc(-c3noc(C(C)(C)C)n3)c(=O)[nH]c2c1 | inactive |
| CC(=O)c1cccc(NC(=O)NCc2cccs2)c1 | inactive |
| O=c1c[n+]([O-])c2ccccc2n1OCc1c(F)cccc1F | inactive |
| COc1ccc(OCCCC(=O)NCCc2ccccc2)cc1 | inactive |
| COc1ccc(-c2nc(SCc3ccccc3)n(S(C)(=O)=O)n2)cc1 | inactive |
| COc1ccc(S(=O)(=O)N2N=C(C)Oc3ccccc3C2=O)cc1 | inactive |
| COc1ccc(NC(=O)CCN2C(=O)c3ccccc3C2=O)cc1 | inactive |
| CC(=O)Nc1nonc1-n1nnc(C(=O)NCc2ccccc2)c1C | inactive |
